Results on 24 compounds are retold here after the supplement of paper PMC10037445.

In all, about 2,900 compounds were measured (“NF-kB SEAP reporter activity, fold change vs agonist alone”: median about 0.99, highest 2% from about 2.6 on). Only a selection was taken, and the highest values are over-represented in it overall.

The subject of experiment [1] is RAW-Dual. Description: NF-kB SEAP reporter activity, fold change vs agonist alone; higher = enhanced NF-kB activity. In short, it runs like this:
(§1)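 Library stock was pin-tooled at 50 nL into 384-well plates of RAW-Dual macrophages (50,000 cells/well, DMEM), followed 1 h later by a PRR agonist, and the cells were kept at 37 °C, 5% CO2. Supernatant collected after 20 hours was read for IRF by QuantiLuc luminescence and for NF-κB by QuantiBlue absorbance at 620 nm. Reporter activity is fold change over agonist-alone wells, and a well counted as cytotoxic when its IncuCyte confluency was below 70% of agonist controls in both mask sets.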

The subject of experiment [2] is RAW-Dual. Description: NF-kB SEAP reporter activity, fold change vs agonist alone; cytotoxicity flag (confluency mask): cytotoxic (confluency <70% of control); higher = enhanced NF-kB activity. A digest of the protocol: as §1
In experiment [3] the test system is RAW-Dual. Description: NF-kB SEAP reporter activity, fold change vs agonist alone; cytotoxicity flag (confluency mask): not cytotoxic; higher = enhanced NF-kB activity. In short, it runs like this: as §1
[4] abbreviates: library stock concentration (final ~1000-fold dilution): 10 mM, cytotoxicity flag (confluency mask): not cytotoxic, agonist: Imiquimod (TLR7) […].
Setting [5] is: library stock concentration (final ~1000-fold dilution): 10 mM, cytotoxicity flag (confluency mask): not cytotoxic, agonist: MPLA (TLR4) […].
[6] abbreviates: agonist: ODN 1826 (TLR9) 0.5 ug/mL.
[7] abbreviates: agonist: Pam2CSK4 (TLR2/6) 0.1 ug/mL.
Setting [8] is: agonist: Pam3CSK4 (TLR2/1) 0.1 ug/mL.
Where [9] appears, read: library stock concentration (final ~1000-fold dilution): 10 mM, cytotoxicity flag (confluency mask): cytotoxic (confluency <70% of control), agonist: Imiquimod (TLR7) […].
Where [10] appears, read: library stock concentration (final ~1000-fold dilution): 10 mM, cytotoxicity flag (confluency mask): cytotoxic (confluency <70% of control), agonist: MPLA (TLR4) […].

As for `COc1cc(-c2cc(-c3ccc(N4CCNCC4)cc3)cnc2C)cc(OC)c1OC`, the entries for the “NF-kB SEAP reporter activity” value in the experiment on RAW-Dual [1] (setting [4]) and in the experiment with RAW-Dual [1] (setting [5]) were 1.28 and 1.94, respectively.
As for `c1cc(-c2cnn3cc(-c4ccc(N5CCNCC5)cc4)cnc23)c2cccnc2c1` (library stock concentration (final ~1000-fold dilution): 10 mM), the “NF-kB SEAP reporter activity” value in the experiment with RAW-Dual [2] (agonist: LPS (TLR4) 0.1 ug/mL) amounted to 0.202; in the experiment on RAW-Dual [2] (setting [6]) it was 0.193; in the experiment on RAW-Dual [2] (setting [7]), 0.0775; in the experiment with RAW-Dual [2] (setting [8]), 0.149.
Take `COc1cc(-c2cc(-c3cccc(O)c3)cnc2N)cc(OC)c1OC`: the “NF-kB SEAP reporter activity” value in the experiment with RAW-Dual [1] (setting [4]) turned out to be 1.24; with RAW-Dual [1] (setting [5]), 1.77.
For the compound `c1cc(-c2cnn3cc(-c4ccc(N5CCNCC5)cc4)cnc23)c2cccnc2c1`, the “NF-kB SEAP reporter activity” value in the experiment on RAW-Dual [1] (setting [9]) is 0.258; in the experiment on RAW-Dual [1] (setting [10]) it was 0.269.
As to `COc1cc(-c2cc(-c3cccc(O)c3)cnc2N)cc(OC)c1OC` (library stock concentration (final ~1000-fold dilution): 10 mM), the “NF-kB SEAP reporter activity” value is 1.87 in the experiment with RAW-Dual [3] (agonist: LPS (TLR4) 0.1 ug/mL), 1.54 with RAW-Dual [3] (setting [6]), 1.09 in the experiment with RAW-Dual [3] (setting [7]) and 1.39 in the experiment with RAW-Dual [3] (setting [8]).
On to `COc1cc(-c2cc(-c3ccc(N4CCNCC4)cc3)cnc2C)cc(OC)c1OC` (library stock concentration (final ~1000-fold dilution): 10 mM), for which the “NF-kB SEAP reporter activity” value amounted to 3.37 with RAW-Dual [3] (agonist: LPS (TLR4) 0.1 ug/mL), 0.202 in the experiment with RAW-Dual [3] (setting [6]), 1.29 in the experiment with RAW-Dual [3] (setting [7]) and 1.57 with RAW-Dual [3] (setting [8]).
Regarding `C[C@@H]1O[C@@H](O[C@H]2[C@H](OC(=O)[C@]34CCC(C)(C)C[C@H]3C3=CC[C@@H]5[C@@]6(C)C[C@H](O)[C@H](O[C@@H]7O[C@H](CO)[C@@H](O)[C@H](O)[C@H]7O)[C@@](C)(CO)[C@@H]6CC[C@@]5(C)[C@]3(C)CC4)O[C@H](CO)[C@@H](O)[C@@H]2O)[C@H](O)[C@H](O)[C@H]1O[C@@H]1OC[C@@H](O)[C@H](O)[C@H]1O`, the “NF-kB SEAP reporter activity” value came to 0.83 with RAW-Dual [1] (setting [4]) and 1.01 in the experiment with RAW-Dual [1] (setting [5]).
As to `C[C@@H]1O[C@@H](O[C@H]2[C@H](OC(=O)[C@]34CCC(C)(C)C[C@H]3C3=CC[C@@H]5[C@@]6(C)C[C@H](O)[C@H](O[C@@H]7O[C@H](CO)[C@@H](O)[C@H](O)[C@H]7O)[C@@](C)(CO)[C@@H]6CC[C@@]5(C)[C@]3(C)CC4)O[C@H](CO)[C@@H](O)[C@@H]2O)[C@H](O)[C@H](O)[C@H]1O[C@@H]1OC[C@@H](O)[C@H](O)[C@H]1O` (library stock concentration (final ~1000-fold dilution): 10 mM), the “NF-kB SEAP reporter activity” value in the experiment on RAW-Dual [3] (agonist: LPS (TLR4) 0.1 ug/mL) is 1.11; in the experiment with RAW-Dual [3] (setting [6]), 0.984; in the experiment on RAW-Dual [3] (setting [7]), 1.04; in the experiment with RAW-Dual [3] (setting [8]), 1.19.
Take `CN(C)C(CCOc1cccc2ccccc12)c1ccccc1.Cl` (configuration not stated): the results for the “NF-kB SEAP reporter activity” value with RAW-Dual [1] (setting [9]) and in the experiment with RAW-Dual [1] (setting [10]) were 1.61 and 0.958, respectively.
Take `CN(C)C(CCOc1cccc2ccccc12)c1ccccc1.Cl` (configuration not stated) (library stock concentration (final ~1000-fold dilution): 10 mM): the “NF-kB SEAP reporter activity” value in the experiment with RAW-Dual [2] (agonist: LPS (TLR4) 0.1 ug/mL) worked out at 1.05; with RAW-Dual [2] (setting [6]), 0.655; with RAW-Dual [2] (setting [7]) it was 0.546; in the experiment with RAW-Dual [2] (setting [8]), 0.65.
For the compound `CCCSc1nc(NC2CC2c2ccc(F)c(F)c2)c2nnn(C3CC(OCCO)C(O)C3O)c2n1` (configuration not stated), the figures for the “NF-kB SEAP reporter activity” value in the experiment with RAW-Dual [1] (setting [9]) and in the experiment with RAW-Dual [1] (setting [10]) were 1.05 and 0.94, respectively.
Take `CCCSc1nc(NC2CC2c2ccc(F)c(F)c2)c2nnn(C3CC(OCCO)C(O)C3O)c2n1` (configuration not stated) (library stock concentration (final ~1000-fold dilution): 10 mM): the “NF-kB SEAP reporter activity” value in the experiment on RAW-Dual [2] (agonist: LPS (TLR4) 0.1 ug/mL) was 1.04; in the experiment with RAW-Dual [2] (setting [6]) it was 0.615; in the experiment on RAW-Dual [2] (setting [7]), 0.51; in the experiment on RAW-Dual [2] (setting [8]), 0.332.
For the compound `Cl.Cl.O=C(O)c1ccc(CN2CCC(CNC3CC3c3ccccc3)CC2)cc1` (configuration not stated) (library stock concentration (final ~1000-fold dilution): 10 mM), the “NF-kB SEAP reporter activity” value in the experiment on RAW-Dual [3] (agonist: LPS (TLR4) 0.1 ug/mL) was 1.01; in the experiment with RAW-Dual [3] (setting [6]) it was 1.22; in the experiment with RAW-Dual [3] (setting [7]), 0.875; in the experiment with RAW-Dual [3] (setting [8]), 0.786.
Regarding `Cl.Cl.O=C(O)c1ccc(CN2CCC(CNC3CC3c3ccccc3)CC2)cc1` (configuration not stated), the “NF-kB SEAP reporter activity” value with RAW-Dual [1] (setting [4]) came to 1.01; with RAW-Dual [1] (setting [5]), 1.05.
As to `COc1cc(Nc2nc3ccccc3nc2NS(=O)(=O)c2ccc(NC(=O)c3ccc(C)c(OC)c3)cc2)cc(OC)c1`, the results for the “NF-kB SEAP reporter activity” value with RAW-Dual [1] (setting [4]) and in the experiment with RAW-Dual [1] (setting [5]) were 0.914 and 0.963, respectively.
On to `COc1cc(Nc2nc3ccccc3nc2NS(=O)(=O)c2ccc(NC(=O)c3ccc(C)c(OC)c3)cc2)cc(OC)c1` (library stock concentration (final ~1000-fold dilution): 10 mM), for which the “NF-kB SEAP reporter activity” value is 2.08 in the experiment on RAW-Dual [3] (agonist: LPS (TLR4) 0.1 ug/mL), 1.04 with RAW-Dual [3] (setting [6]), 0.51 in the experiment on RAW-Dual [3] (setting [7]) and 0.561 in the experiment with RAW-Dual [3] (setting [8]).
As to `COc1cnc(NS(=O)(=O)c2ccc(N)cc2)nc1`, the “NF-kB SEAP reporter activity” value in the experiment on RAW-Dual [1] (setting [4]) amounted to 0.927; in the experiment on RAW-Dual [1] (setting [5]), 1.02.
With `COc1ccc(S(=O)(=O)Nc2cccnc2Nc2ccc(O)cc2)cc1`, the “NF-kB SEAP reporter activity” value with RAW-Dual [1] (setting [4]) came to 2.48; in the experiment on RAW-Dual [1] (setting [5]) it was 1.92.
Take `COc1ccc(S(=O)(=O)Nc2cccnc2Nc2ccc(O)cc2)cc1` (library stock concentration (final ~1000-fold dilution): 10 mM): the “NF-kB SEAP reporter activity” value with RAW-Dual [3] (agonist: LPS (TLR4) 0.1 ug/mL) is 4.93; in the experiment on RAW-Dual [3] (setting [6]), 3.17; in the experiment with RAW-Dual [3] (setting [7]), 1.86; in the experiment on RAW-Dual [3] (setting [8]), 2.22.
For the compound `COc1cnc(NS(=O)(=O)c2ccc(N)cc2)nc1` (library stock concentration (final ~1000-fold dilution): 10 mM), the “NF-kB SEAP reporter activity” value in the experiment on RAW-Dual [3] (agonist: LPS (TLR4) 0.1 ug/mL) came to 1.22; in the experiment on RAW-Dual [3] (setting [6]) it was 0.999; in the experiment with RAW-Dual [3] (setting [7]) it was 1.13; in the experiment on RAW-Dual [3] (setting [8]), 1.19.
For the compound `CCC(C)n1cc(C)c2c(C(=O)NCc3c(C)cc(C)[nH]c3=O)cc(-c3ccc(N4CCNCC4)nc3)cc21` (configuration not stated), the “NF-kB SEAP reporter activity” value in the experiment with RAW-Dual [1] (library stock concentration (final ~1000-fold dilution): 2 mM, cytotoxicity flag (confluency mask): not cytotoxic, agonist: Imiquimod (TLR7) […]) was determined as 0.954; in the experiment with RAW-Dual [1] (library stock concentration (final ~1000-fold dilution): 2 mM, cytotoxicity flag (confluency mask): not cytotoxic, agonist: MPLA (TLR4) […]), 0.941.
On to `CCC(C)n1cc(C)c2c(C(=O)NCc3c(C)cc(C)[nH]c3=O)cc(-c3ccc(N4CCNCC4)nc3)cc21` (configuration not stated) (library stock concentration (final ~1000-fold dilution): 2 mM), for which the “NF-kB SEAP reporter activity” value came to 1.17 in the experiment with RAW-Dual [3] (agonist: LPS (TLR4) 0.1 ug/mL), 0.973 in the experiment with RAW-Dual [3] (setting [6]), 0.979 with RAW-Dual [3] (setting [7]) and 1.07 in the experiment with RAW-Dual [3] (setting [8]).
On to `COc1ccc(-c2cc(=O)c3c(O)c(OC)c(O)c(OC)c3o2)cc1` (library stock concentration (final ~1000-fold dilution): 10 mM), for which the “NF-kB SEAP reporter activity” value with RAW-Dual [3] (agonist: LPS (TLR4) 0.1 ug/mL) is 1.27; with RAW-Dual [3] (setting [6]), 0.993; with RAW-Dual [3] (setting [7]), 1.14; in the experiment with RAW-Dual [3] (setting [8]) it was 1.05.
In the case of `COc1ccc(-c2cc(=O)c3c(O)c(OC)c(O)c(OC)c3o2)cc1`, the “NF-kB SEAP reporter activity” value with RAW-Dual [1] (setting [4]) came out at 0.931; in the experiment with RAW-Dual [1] (setting [5]), 1.09.
